Results filed as inconclusive are left out. Calls of active or inactive are those of the source. Rule for the calls, unless noted: active = hit-call score of the fitted dose curve at least 0.9, where 1 is the maximum; inactive = score below 0.9.
Experiments:
[1] = ATG_CRE_CIS: Attagene CIS-FACTORIAL HepG2 Assay for human cAMP Responsive Element (CRE) binding protein 3 (AID 2282926); conditions: HepG2 CRE cis-reporter, Attagene multiplexed mRNA; actives raise or lower the signal
Procedure, shortened: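 Endogenous transcription factor activity read via CRE-regulated reporter transcripts in transfected HepG2 cells. After 24 h exposure, RNA was reverse-transcribed, amplified, fluorescently labelled and sized by capillary electrophoresis; gain or loss fitted against DMSO.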

[2] = target: Aryl hydrocarbon receptor (Homo sapiens) (UniProt P35869); test: ATG_Ahr_CIS: Attagene CIS-FACTORIAL HepG2 Assay for human Aryl Hydrocarbon Receptor (Ahr) (AID 2282930); conditions: HepG2 AhR cis-factorial reporter transcription; actives raise or lower the signal
Aryl hydrocarbon receptor (Homo sapiens), sequence (P35869 whole entry, looked up): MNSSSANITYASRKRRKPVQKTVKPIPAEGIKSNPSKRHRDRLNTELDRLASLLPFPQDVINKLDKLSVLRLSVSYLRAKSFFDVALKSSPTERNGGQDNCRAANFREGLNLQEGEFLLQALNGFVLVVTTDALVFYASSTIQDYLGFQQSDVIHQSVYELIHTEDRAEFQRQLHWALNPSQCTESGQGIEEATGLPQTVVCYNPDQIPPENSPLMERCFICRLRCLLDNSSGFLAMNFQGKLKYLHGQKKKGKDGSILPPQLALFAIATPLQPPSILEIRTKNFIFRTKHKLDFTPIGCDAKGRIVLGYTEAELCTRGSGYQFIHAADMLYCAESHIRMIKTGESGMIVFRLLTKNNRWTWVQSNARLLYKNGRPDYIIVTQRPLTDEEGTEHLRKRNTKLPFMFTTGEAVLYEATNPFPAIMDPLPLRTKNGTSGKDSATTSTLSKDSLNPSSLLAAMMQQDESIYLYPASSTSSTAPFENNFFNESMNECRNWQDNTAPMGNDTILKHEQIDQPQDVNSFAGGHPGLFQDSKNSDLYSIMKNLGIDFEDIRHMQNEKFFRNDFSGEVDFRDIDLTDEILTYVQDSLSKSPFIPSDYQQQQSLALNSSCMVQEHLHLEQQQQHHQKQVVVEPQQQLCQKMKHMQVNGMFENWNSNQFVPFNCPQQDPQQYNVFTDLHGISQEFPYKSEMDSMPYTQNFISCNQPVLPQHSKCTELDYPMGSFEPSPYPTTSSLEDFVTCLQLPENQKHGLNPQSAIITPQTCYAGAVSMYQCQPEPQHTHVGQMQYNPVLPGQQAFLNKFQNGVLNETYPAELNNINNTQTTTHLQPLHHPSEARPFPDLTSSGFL
Procedure, shortened: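 Following 24 h of chemical dosing, transfected HepG2 liver cells with cis-driven reporter units were lysed for RNA; reporter mRNA was quantified via RT-PCR and capillary electrophoresis, and responses fitted bidirectionally from DMSO.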

[3] = target: Hepatocyte nuclear factor 3-beta (Homo sapiens) (UniProt Q9Y261); test: ATG_FoxA2_CIS: Attagene CIS-FACTORIAL HepG2 Assay for human Forkhead box A2 (FOXA2) (AID 2282942); conditions: HepG2 cis-reporter transcription factor activity, 24 h; actives raise or lower the signal
Procedure, shortened: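 In transiently transfected human HepG2 cells, promoter-driven reporter mRNA levels after 24 h chemical exposure are determined via RT-PCR with capillary electrophoresis. DMSO serves as baseline for bidirectional fitting.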

[4] = target: Transcription factor Sp1 (Homo sapiens) (UniProt P08047); test: ATG_Sp1_CIS: Attagene CIS-FACTORIAL HepG2 Assay for human Specificity Protein 1 (Sp1) (AID 2282961); conditions: HepG2 Sp1 cis-reporter transcription, actives raise or lower the signal
Transcription factor Sp1 (Homo sapiens), sequence (P08047 whole entry, looked up): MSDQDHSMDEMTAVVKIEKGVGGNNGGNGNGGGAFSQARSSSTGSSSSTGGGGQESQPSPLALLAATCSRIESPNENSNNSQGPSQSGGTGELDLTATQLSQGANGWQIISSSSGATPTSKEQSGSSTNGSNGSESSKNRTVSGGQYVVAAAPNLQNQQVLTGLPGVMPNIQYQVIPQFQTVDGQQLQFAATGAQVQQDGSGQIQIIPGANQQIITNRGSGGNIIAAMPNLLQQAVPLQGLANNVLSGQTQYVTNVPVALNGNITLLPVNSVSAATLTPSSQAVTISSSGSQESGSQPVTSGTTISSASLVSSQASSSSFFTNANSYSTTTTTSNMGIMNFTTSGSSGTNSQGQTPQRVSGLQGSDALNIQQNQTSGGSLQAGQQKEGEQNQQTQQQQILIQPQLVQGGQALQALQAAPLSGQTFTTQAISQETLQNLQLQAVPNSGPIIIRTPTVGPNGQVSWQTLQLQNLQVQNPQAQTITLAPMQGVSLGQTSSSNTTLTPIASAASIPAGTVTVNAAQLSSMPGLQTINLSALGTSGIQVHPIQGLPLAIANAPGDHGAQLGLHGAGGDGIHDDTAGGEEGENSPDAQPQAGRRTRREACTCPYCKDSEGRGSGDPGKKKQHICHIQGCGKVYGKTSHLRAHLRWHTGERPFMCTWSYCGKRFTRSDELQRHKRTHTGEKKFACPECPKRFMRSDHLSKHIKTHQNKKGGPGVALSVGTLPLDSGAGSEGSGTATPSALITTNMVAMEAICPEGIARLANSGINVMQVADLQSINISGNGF
Procedure, shortened: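 Sp1-driven reporter mRNA, read as capillary electrophoresis fluorescence after RT-PCR, in transiently transfected HepG2 cells dosed for 24 h; signal change in either direction relative to DMSO.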

[5] = ATG_SREBP_CIS: Attagene CIS-FACTORIAL HepG2 Assay for human Sterol Regulatory Element Binding (SREBP) (AID 2282962); conditions: HepG2 Attagene cis-factorial SREBP reporter, mRNA; actives raise or lower the signal
Procedure, shortened: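 In this cis-format assay, HepG2 liver cells express reporters controlled by promoter elements responsive to native transcription factors. Exposure lasts 24 h; reporter mRNA fluorescence from capillary electrophoresis gives the signal, fitted bidirectionally against DMSO.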

[6] = target: Signal transducer and activator of transcription 3 (Homo sapiens) (UniProt P40763); test: ATG_STAT3_CIS: Attagene CIS-FACTORIAL HepG2 Assay for human Signal Transducer and Activator of Transcription 3 (STAT3) (AID 2282963); conditions: HepG2, Attagene cis-factorial STAT3 reporter transcription; actives raise or lower the signal
Signal transducer and activator of transcription 3 (Homo sapiens), sequence (P40763 whole entry, looked up): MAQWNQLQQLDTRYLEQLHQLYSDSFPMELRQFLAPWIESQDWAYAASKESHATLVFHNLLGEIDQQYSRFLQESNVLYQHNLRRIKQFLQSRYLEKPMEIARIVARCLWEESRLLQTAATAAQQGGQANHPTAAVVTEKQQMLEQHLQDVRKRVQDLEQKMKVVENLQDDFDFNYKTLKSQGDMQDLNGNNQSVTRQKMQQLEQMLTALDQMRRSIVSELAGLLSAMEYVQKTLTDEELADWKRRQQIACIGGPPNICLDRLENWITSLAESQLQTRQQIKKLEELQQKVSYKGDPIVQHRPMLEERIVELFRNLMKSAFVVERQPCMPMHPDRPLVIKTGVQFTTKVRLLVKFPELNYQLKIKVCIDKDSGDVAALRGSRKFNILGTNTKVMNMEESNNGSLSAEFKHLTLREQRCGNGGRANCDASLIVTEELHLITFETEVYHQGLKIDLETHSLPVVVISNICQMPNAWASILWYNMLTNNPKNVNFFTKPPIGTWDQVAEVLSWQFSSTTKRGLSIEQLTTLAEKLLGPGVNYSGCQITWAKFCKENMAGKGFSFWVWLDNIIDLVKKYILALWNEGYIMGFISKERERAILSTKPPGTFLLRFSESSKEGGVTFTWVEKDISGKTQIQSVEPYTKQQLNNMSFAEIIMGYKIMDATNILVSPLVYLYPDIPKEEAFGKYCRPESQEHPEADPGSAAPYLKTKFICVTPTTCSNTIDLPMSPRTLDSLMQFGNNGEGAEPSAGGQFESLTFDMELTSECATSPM
Procedure, shortened: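 HepG2, MRTU-transfected, 24 h dosing. RNA → RT → PCR → FAM label → HpaI → CE. Bidirectional fit vs DMSO.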

[7] = ATG_TA_CIS: Attagene CIS-FACTORIAL HepG2 Assay for human TA Basal Promoter (AID 2282964); conditions: HepG2 Attagene CIS-factorial TA basal promoter reporter; actives raise or lower the signal
Procedure, shortened: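 Fluorescence from labelled RT-PCR reporter fragments, separated by capillary electrophoresis, gives the signal. Cells: HepG2 transiently carrying multiple reporter units, 24 h chemical dosing. Gain or loss relative to DMSO.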

[8] = ATG_TCF_b_cat_CIS: Attagene CIS-FACTORIAL HepG2 Assay for human T-Cell-Factor with beta-catenin (TCF/b-cat) (AID 2282965); conditions: HepG2 TCF/beta-catenin cis-reporter transcription, actives raise or lower the signal
Procedure, shortened: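 In this cis-format system, transfected HepG2 cells report endogenous transcription factor activity. Readout after 24 h exposure is reporter transcript abundance from RT-PCR and capillary electrophoresis, analysed for gain or loss of signal versus DMSO.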

[9] = ATG_TAL_CIS: Attagene CIS-FACTORIAL HepG2 Assay for human TAL Basal Promoter (AID 2282966); conditions: HepG2 Attagene cis-factorial TAL promoter reporter; actives raise or lower the signal;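 note: background control endpoint measuring basal TAL promoter reporter mRNA not a specific factor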
Procedure, shortened: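 Background-control endpoint: basal TAL promoter reporter transcripts in transiently transfected HepG2, measured 24 h after dosing. Read-out by RT-PCR with fluorescent primer extension and capillary electrophoresis; gain or loss of signal fitted relative to DMSO.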

[10] = ATG_TGFb_CIS: Attagene CIS-FACTORIAL HepG2 Assay for human Transforming Growth Factor (TGF) (AID 2282967); conditions: HepG2 Attagene CIS TGFb reporter, mRNA transcription; actives raise or lower the signal
Procedure, shortened: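 Bidirectional fitting relative to DMSO gave the endpoint. Underlying data: reporter mRNA from HepG2 cells carrying transiently transfected cis-regulated reporter constructs, harvested 24 h after dosing and analyzed by RT-PCR and capillary electrophoresis.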

[11] = ATG_VDRE_CIS: Attagene CIS-FACTORIAL HepG2 Assay for human Vitamin D Receptor Element (VDRE) (AID 2282968); conditions: HepG2 VDRE cis-reporter transcription, actives raise or lower the signal
Procedure, shortened: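 Steps: transfect HepG2 with multiple reporter transcription units; dose chemicals 24 h; isolate RNA; RT-PCR; label with 6-FAM primer extension; HpaI digest; capillary electrophoresis. Curves fitted both directions against DMSO.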

[12] = target: X-box-binding protein 1 (Homo sapiens) (UniProt P17861); test: ATG_Xbp1_CIS: Attagene CIS-FACTORIAL HepG2 Assay for human X-box Binding Protein 1 (XBP1) (AID 2282972); conditions: HepG2 XBP1 cis-element reporter, Attagene multiplex; actives raise or lower the signal
X-box-binding protein 1 (Homo sapiens), sequence (P17861 whole entry, looked up): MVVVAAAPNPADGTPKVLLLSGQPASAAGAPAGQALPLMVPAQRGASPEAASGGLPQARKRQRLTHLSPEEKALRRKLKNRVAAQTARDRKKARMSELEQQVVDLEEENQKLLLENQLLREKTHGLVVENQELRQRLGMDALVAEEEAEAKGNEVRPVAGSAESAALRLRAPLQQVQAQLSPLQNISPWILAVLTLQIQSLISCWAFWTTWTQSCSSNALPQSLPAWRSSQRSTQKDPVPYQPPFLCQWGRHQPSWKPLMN
Procedure, shortened: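 Changes in reporter transcript abundance, read by RT-PCR and capillary electrophoresis, reflect endogenous transcription factor activity. Transfected HepG2 cells received compound for 24 hours; DMSO defined baseline for bidirectional analysis.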

[13] = ATG_M_32_TRANS: Attagene TRANS-FACTORIAL HepG2 Assay for M32 Transcription Factor (Internal Marker) (AID 2282984; active = hit-call score of the fitted dose curve at least 0.9, where 1 is the maximum); conditions: HepG2 Attagene TRANS M32 internal marker reporter
Procedure, shortened: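 After 24 h dosing of transfected HepG2 cells, total RNA was reverse-transcribed, reporter sequences PCR-amplified, 6-FAM labelled by primer extension and HpaI-digested before capillary electrophoresis. Signal increase over DMSO was fitted.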

[14] = target: Transcriptional activator Myb (Homo sapiens) (UniProt P10242); test: ATG_Myb_CIS: Attagene CIS-FACTORIAL HepG2 Assay for human Myeloblastosis (Myb) Proto-Oncogene Transcription Factor (AID 2282986); conditions: HepG2 Attagene CIS-FACTORIAL Myb reporter transcription; actives raise or lower the signal
Transcriptional activator Myb (Homo sapiens), sequence (P10242 whole entry, looked up): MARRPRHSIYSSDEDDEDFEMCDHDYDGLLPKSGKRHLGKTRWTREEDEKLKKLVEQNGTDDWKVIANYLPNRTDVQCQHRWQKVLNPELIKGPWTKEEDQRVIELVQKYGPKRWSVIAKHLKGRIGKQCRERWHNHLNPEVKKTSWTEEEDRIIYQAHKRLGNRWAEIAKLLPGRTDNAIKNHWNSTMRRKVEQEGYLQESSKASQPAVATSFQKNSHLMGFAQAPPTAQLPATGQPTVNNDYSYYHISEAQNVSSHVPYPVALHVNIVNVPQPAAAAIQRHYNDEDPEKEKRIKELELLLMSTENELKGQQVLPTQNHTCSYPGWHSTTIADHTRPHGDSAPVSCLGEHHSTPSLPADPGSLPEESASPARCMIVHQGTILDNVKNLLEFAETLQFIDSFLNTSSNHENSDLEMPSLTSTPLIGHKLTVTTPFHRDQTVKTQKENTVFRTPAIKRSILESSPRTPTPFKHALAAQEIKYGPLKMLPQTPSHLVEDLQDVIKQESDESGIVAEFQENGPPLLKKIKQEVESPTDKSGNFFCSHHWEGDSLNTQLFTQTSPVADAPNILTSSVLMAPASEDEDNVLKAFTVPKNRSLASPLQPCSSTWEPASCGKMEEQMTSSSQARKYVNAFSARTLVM
Procedure, shortened: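 Fluorescence signals from capillary electrophoresis of RT-PCR-amplified reporter cDNA give the read-out. Cells: HepG2 transfected with multiple cis-regulated reporter units. Exposure lasts 24 hours; DMSO defines baseline for gain or loss of signal.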

[15] = target: Nuclear respiratory factor 1 (Homo sapiens) (UniProt Q16656); test: ATG_NRF1_CIS: Attagene CIS-FACTORIAL HepG2 Assay for human Nuclear Respiratory Factor 1 (NRF1) Orphan Gene (AID 2282987); conditions: HepG2 NRF1 cis-element reporter, Attagene multiplex; actives raise or lower the signal
Nuclear respiratory factor 1 (Homo sapiens), sequence (Q16656 whole entry, looked up): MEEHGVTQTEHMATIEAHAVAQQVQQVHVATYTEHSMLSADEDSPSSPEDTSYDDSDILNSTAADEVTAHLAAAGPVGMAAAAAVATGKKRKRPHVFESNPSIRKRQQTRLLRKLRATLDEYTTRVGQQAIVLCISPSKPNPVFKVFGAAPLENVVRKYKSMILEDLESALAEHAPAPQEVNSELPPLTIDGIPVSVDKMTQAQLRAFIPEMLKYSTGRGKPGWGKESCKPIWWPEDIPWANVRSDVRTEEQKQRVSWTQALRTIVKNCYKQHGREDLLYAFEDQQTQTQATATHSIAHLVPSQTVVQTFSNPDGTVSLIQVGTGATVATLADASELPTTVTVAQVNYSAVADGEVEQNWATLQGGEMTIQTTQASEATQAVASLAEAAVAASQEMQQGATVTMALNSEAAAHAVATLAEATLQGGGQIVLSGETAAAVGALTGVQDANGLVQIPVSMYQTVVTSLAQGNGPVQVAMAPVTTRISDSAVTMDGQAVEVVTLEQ
Procedure, shortened: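 Transcriptional reporter readout, one component of a 52-endpoint multiplexed HepG2 panel. Exposure 24 h; mRNA detected via RT-PCR and fluorescent capillary electrophoresis; fitting in both directions against DMSO.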

[16] = ATG_NFI_CIS: Attagene CIS-FACTORIAL HepG2 Assay for human Nuclear Factor I (NFI) (AID 2282989); conditions: HepG2 cis-regulatory reporter, NFI response element transcription; actives raise or lower the signal
Procedure, shortened: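 Cells: human liver HepG2, transiently transfected with promoter-regulated reporter transcription units. Exposure 24 h. Detection: fluorescent RT-PCR products separated by capillary electrophoresis, normalised to DMSO negative control.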

[17] = target: Myc proto-oncogene protein (Homo sapiens) (UniProt P01106); test: ATG_Myc_CIS: Attagene CIS-FACTORIAL HepG2 Assay for human Myelocytomatosis (Myc) Proto-Oncogene Transcription Factor (AID 2282990); conditions: HepG2, Attagene cis-reporter transcription factor activity; actives raise or lower the signal
Myc proto-oncogene protein (Homo sapiens), sequence (P01106 whole entry, looked up): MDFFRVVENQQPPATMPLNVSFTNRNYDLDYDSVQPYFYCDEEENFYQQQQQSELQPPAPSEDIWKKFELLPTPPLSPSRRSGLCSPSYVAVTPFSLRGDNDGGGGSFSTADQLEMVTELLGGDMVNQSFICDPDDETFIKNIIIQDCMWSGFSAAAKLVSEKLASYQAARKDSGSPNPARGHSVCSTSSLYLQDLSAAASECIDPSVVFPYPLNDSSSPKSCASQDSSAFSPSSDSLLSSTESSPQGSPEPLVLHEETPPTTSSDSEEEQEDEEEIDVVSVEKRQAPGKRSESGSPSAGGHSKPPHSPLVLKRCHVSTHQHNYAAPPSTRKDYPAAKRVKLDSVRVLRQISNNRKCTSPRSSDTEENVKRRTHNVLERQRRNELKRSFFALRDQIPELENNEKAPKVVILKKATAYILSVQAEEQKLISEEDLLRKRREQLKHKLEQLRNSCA
Procedure, shortened: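 DMSO-normalised, bidirectionally fitted reporter mRNA signal. HepG2 cells transfected with cis reporter constructs, treated 24 h; transcripts detected by RT-PCR, 6-FAM primer extension and CE.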

[18] = ATG_NF_kB_CIS: Attagene CIS-FACTORIAL HepG2 Assay for human Nuclear Factor Kappa B (NF-kB) (AID 2282991); conditions: HepG2 Attagene cis-factorial NF-kB reporter mRNA; actives raise or lower the signal
Procedure, shortened: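 HepG2, transient multi-reporter transfection, cis promoter elements (endogenous TFs). 24 h exposure. Total RNA → RT → PCR → 6-FAM label → HpaI → CE. Gain/loss vs DMSO.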

[19] = ATG_Oct_MLP_CIS: Attagene CIS-FACTORIAL HepG2 Assay for human Octamer-Binding Transcription Factor (Oct) (AID 2282993); conditions: HepG2 Attagene cis-factorial Oct reporter, mRNA; actives raise or lower the signal
Procedure, shortened: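 HepG2, transient MRTU transfection, cis promoter elements; 24 h dosing; RT-PCR/CE fluorescence read-out of reporter mRNA; fit both directions vs DMSO.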

[20] = target: Paired box protein Pax-6 (Homo sapiens) (UniProt P26367); test: ATG_Pax6_CIS: Attagene CIS-FACTORIAL HepG2 Assay for human Paired Box 6 (PAX6) (AID 2282956); conditions: HepG2 CIS-FACTORIAL PAX6 reporter transcription, RNA readout; actives raise or lower the signal
Paired box protein Pax-6 (Homo sapiens), sequence (P26367 whole entry, looked up): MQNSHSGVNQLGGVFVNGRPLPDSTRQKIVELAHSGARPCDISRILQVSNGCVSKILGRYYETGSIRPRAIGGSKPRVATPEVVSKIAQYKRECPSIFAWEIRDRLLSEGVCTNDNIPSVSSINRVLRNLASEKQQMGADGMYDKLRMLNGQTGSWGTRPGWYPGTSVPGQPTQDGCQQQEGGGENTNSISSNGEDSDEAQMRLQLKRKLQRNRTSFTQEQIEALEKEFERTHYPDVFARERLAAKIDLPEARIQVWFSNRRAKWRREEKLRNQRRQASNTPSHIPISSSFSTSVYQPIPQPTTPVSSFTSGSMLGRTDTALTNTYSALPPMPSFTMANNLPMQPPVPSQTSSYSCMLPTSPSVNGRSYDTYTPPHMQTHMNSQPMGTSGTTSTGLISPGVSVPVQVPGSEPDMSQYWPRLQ
Procedure, shortened: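 DMSO-referenced bidirectional fits of reporter mRNA fluorescence; HepG2 with transient cis-promoter MRTUs, 24 h post-dose, RT-PCR plus capillary electrophoresis detection.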

Measured: AC50

CCc1cccc(C)c1N(C(=O)CCl)[C@@H](C)COC
active: [11] 2.13 µM
not listed: [20]
inactive: all other assays above

CCOP(=O)(OCC)OCC
not listed: [18] | [20]
inactive: all other assays above

Cc1ccc(OP(=O)(Oc2ccc(C)cc2)Oc2ccc(C)cc2)cc1 (tested in a mixture with another compound)
active: [11] 2.35 µM
not listed: [13] | [18]
inactive: all other assays above

C=CC(=O)OC
inactive: all assays above

CCCCCCC1CCOC1=O (stereo not given)
not listed: [6] | [20]
inactive: all other assays above

CC(C)C#N
not listed: [3] | [11]
inactive: all other assays above

C=CCc1ccc(OC(=O)Cc2ccccc2)c(OC)c1
active: [11] 27.5 µM | [18] 114 µM
not listed: [6]
inactive: all other assays above

CN1C(=O)CCS(=O)(=O)C1c1ccc(Cl)cc1 (stereo not given)
not listed: [20]
inactive: all other assays above

CC1CCCC1.[C-]#[O+].[C-]#[O+].[C-]#[O+].[Mn]
active: [2] 12.5 µM
inactive: all other assays above

Oc1cc(Cl)ccc1Cl
not listed: [17]
inactive: all other assays above

CCOC(=O)NC(=S)Nc1ccccc1NC(=S)NC(=O)OCC
not listed: [12] | [20]
inactive: all other assays above

CCC(Br)(CC)C(=O)NC(N)=O
not listed: [13] | [17]
inactive: all other assays above

Nc1ccc(-c2ccc(N)c(N)c2)cc1N
not listed: [3]
inactive: all other assays above

O=C(CCl)c1ccccc1
active: [1] 8.31 µM | [15] 54.4 µM
not listed: [6] | [13]
inactive: all other assays above

CC(C)(O)C#N
not listed: [18]
inactive: all other assays above

— PubChem BioAssay (EPA / NIEHS)
